One assay concerns the target Tumor necrosis factor receptor superfamily member 10B (Homo sapiens) (UniProt O14763). The assay is described as follows: viability loss of caspase-8 NB7 cells with TRAIL – with/without TRAIL, luminescence panel, confirmation (AID 651596). To be noted: NB7 neuroblastoma + caspase-8, TRAIL sensitization, NB7 Caspase-8, with TRAIL, mean of runs, at 10 µM, stronger effect = higher value.
Chain of Tumor necrosis factor receptor superfamily member 10B (Homo sapiens) (O14763 whole entry, looked up): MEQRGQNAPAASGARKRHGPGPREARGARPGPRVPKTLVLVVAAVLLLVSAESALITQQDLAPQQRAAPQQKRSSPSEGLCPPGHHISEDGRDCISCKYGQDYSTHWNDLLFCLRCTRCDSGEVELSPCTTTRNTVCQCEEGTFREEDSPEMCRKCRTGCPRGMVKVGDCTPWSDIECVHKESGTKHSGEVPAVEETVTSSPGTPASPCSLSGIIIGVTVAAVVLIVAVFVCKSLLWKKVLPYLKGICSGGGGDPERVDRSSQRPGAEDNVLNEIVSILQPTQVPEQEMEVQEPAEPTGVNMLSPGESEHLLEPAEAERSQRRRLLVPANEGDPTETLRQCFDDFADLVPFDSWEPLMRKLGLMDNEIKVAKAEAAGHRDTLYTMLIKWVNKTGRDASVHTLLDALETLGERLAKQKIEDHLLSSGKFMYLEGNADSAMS
Take `c1ccc(-c2ccc(-c3cn4c(n3)CCC4)cc2)cc1`: the activity came to 62.8%.
For the compound `O=C(/C=C/c1ccc(F)cc1)NC(=S)Nc1ccccc1C(=O)NC1CCCCC1`, the activity was -1.65%.
Regarding `C#Cc1ccc(NC(=O)C2(C)CCN2C(=O)CC(c2ccccc2)c2ccccc2)cc1` (stereo not given), the activity stood at 94.4%.
Turning to `O=C(Nc1nc2ccccc2[nH]1)c1cc2ccccc2o1`, the activity was determined as 87.2%.
In the case of `C#Cc1cc(N2CCN(C(=O)c3ccoc3)CC2)n2nc(-c3cccc(Cl)c3)cc2n1`, the activity is 98.4%.
Turning to `Cc1ccc2nc(NC(=O)c3ccco3)sc2c1`, the activity came out at 80.4%.
For the compound `S=c1[nH]ncn1/N=C/c1ccc(N2CCOCC2)cc1`, the activity turned out to be 62%.
For the compound `Cc1cc(NC(=O)c2ccc(C(C)(C)C)cc2)no1`, the activity came to 77.8%.
Take `Fc1ccccc1-c1ccc(/C=N/Nc2nc3ccccc3[nH]2)o1`: the activity was determined as 82.7%.
As for `CN(C)CCNC(=O)c1cccc(-c2cc(NC=O)c3ncc(-c4cccc(C(F)(F)F)c4)n3c2)c1`, the activity turned out to be 99.4%.
Same read-out and setting: the value for `C/C(=N\NC(=O)c1cc(O)ccc1O)c1cccc(NC(=O)c2ccc(Cl)cc2)c1` was 40.8%.
Take `CN(C)c1ccc(C=Nc2ccccc2C(N)=O)cc1`: the activity turned out to be 85.3%.
Consider `Cc1onc(-c2ccccc2Cl)c1C(=O)O/N=C(\N)c1ccccc1`, for which the activity is 99%.
As to `COc1ccc2nc(N3C(=O)CNC3=S)sc2c1`, the activity came to 51.8%.
`Oc1cc(NCc2ccc(F)cc2)cc2cccnc12`: the activity worked out at 36.8%.
Turning to `COc1ccc(-c2cc3ccccc3c(=O)o2)cc1`, the activity was 49.4%.
For `O=C(Nc1ccc(Cl)c(Cl)c1)Nc1ccccc1C(=O)O`, the activity was 44.6%.
Take `Cc1ccc2nc(NC(=O)c3ccccc3F)sc2c1`: the activity worked out at 67.5%.
On the same count and under the same terms, the same measure for `O=C(Nc1ccc(NC(=O)c2ccco2)nc1)c1ccco1`: 71.2%; for `COc1cccc(N=c2oc3ccc(OC)cc3cc2-c2nc3ccccc3[nH]2)c1`: 12.8%; for `CC(C)COCc1ccc(O)c2ncccc12`: 38.6%.
As to `CCn1c(=O)c([N+](=O)[O-])c(Cl)c2ccccc21`, the activity turned out to be 83.6%.
As for `Cc1ccc(NC(=O)c2nc(S(=O)(=O)Cc3ccccc3)ncc2Cl)cc1`, the activity amounted to 83.5%.
In the case of `Cc1ccc(-c2cc(C(=O)N3CCCC3)no2)cc1`, the activity stood at 73.3%.
In the case of `Nc1cnnc(N/N=C\c2ccccc2)c1Cl`, the activity stood at 22.9%.
In the case of `C#CCN(C[C@@H]1[C@@H](OC(=O)Nc2cccs2)[C@@H](OC(=O)Nc2cccs2)Cn2c(=O)ccc(=O)n21)S(=O)(=O)c1ccc(C)cc1`, the activity came out at 96.5%.
As for `O=C(Nc1ccc2c(c1)OCCO2)C(=O)c1c[nH]c2ccccc12`, the activity came out at 83.2%.
For the compound `C#CCSc1nnc(-c2sc(-c3ccccc3)nc2C)n1C`, the activity was determined as 84.7%.
On to `COc1ccc(/C=C(\C#N)C(=O)OCC(=O)Nc2ccc(-c3nc4ccc(C)cc4s3)cc2)cc1`, for which the activity stood at 42.9%.
Regarding `Cc1ccc(CS(=O)(=O)c2ncc(Cl)c(C(=O)Nc3nnc(C(C)C)s3)n2)cc1`, the activity was 67.5%.
On to `CC(C)Oc1ccc(C(=O)NC2=NCCS2)cc1`, for which the activity turned out to be 57.7%.
In the case of `Cc1nc(=S)c2c([nH]1)-c1ccccc1CC21CCCCC1`, the activity worked out at 92%.
Take `COC(=O)c1ccc(CCc2cc(O)c(Br)cc2O)cc1`: the activity stood at 15%.
As for `CC(C)c1nnc(NC(=O)c2c(O)c3cccc4c3n(c2=O)CCC4)s1`, the activity is 43.6%.
With `Cc1nnc(SCC(=O)Nc2ccc(-c3nc4ccccc4s3)cc2)s1`, the activity worked out at 51.9%.
Take `CN1CCN(c2ccc3sc(-n4ccc5ccccc54)nc3c2)CC1`: the activity came out at 76.2%.
For `CCOc1cc(NC(=O)CCl)c(OCC)cc1NC(=O)CCl`, the activity was 96.6%.
As to `CC[C@H]1CN2CCc3cc(OC)c(OC)cc3C2C[C@@H]1C[C@H]1NCCc2cc(OC)c(OC)cc21` (stereo not given in full), the activity was 70%.
In the case of `Cc1ccc(C(=O)OCn2ncc(Cl)c(Cl)c2=O)cc1`, the activity was found to be 100%.
With `N/C(Cc1ccc(Cl)c(Cl)c1)=N\OC(=O)c1cccs1`, the activity amounted to 49.6%.

System in the next assay: not listed separately
The assay is described as above. To be noted: NB7 neuroblastoma + caspase-8, without TRAIL, NB7 Caspase-8, without TRAIL, mean of runs, at 10 µM.
In the case of `c1ccc(-c2ccc(-c3cn4c(n3)CCC4)cc2)cc1`, the activity came out at 67.6%.
The same measure, in the same setting: the same measure for `O=C(/C=C/c1ccc(F)cc1)NC(=S)Nc1ccccc1C(=O)NC1CCCCC1`: -0.275%; for `C#Cc1ccc(NC(=O)C2(C)CCN2C(=O)CC(c2ccccc2)c2ccccc2)cc1` (stereo not given): 89%.
The same measure, in the same setting: the same measure for `O=C(Nc1nc2ccccc2[nH]1)c1cc2ccccc2o1`: 87%; for `C#Cc1cc(N2CCN(C(=O)c3ccoc3)CC2)n2nc(-c3cccc(Cl)c3)cc2n1`: 97.3%; for `Cc1ccc2nc(NC(=O)c3ccco3)sc2c1`: 76.2%.
For the compound `S=c1[nH]ncn1/N=C/c1ccc(N2CCOCC2)cc1`, the activity came to 59.8%.
In the case of `Cc1cc(NC(=O)c2ccc(C(C)(C)C)cc2)no1`, the activity was determined as 79.9%.
The same measure, in the same setting: the same measure for `Fc1ccccc1-c1ccc(/C=N/Nc2nc3ccccc3[nH]2)o1`: 79.2%; for `CN(C)CCNC(=O)c1cccc(-c2cc(NC=O)c3ncc(-c4cccc(C(F)(F)F)c4)n3c2)c1`: 99.5%.
As for `C/C(=N\NC(=O)c1cc(O)ccc1O)c1cccc(NC(=O)c2ccc(Cl)cc2)c1`, the activity came out at 24.6%.
The same measure, in the same setting: the value for `CN(C)c1ccc(C=Nc2ccccc2C(N)=O)cc1` was 86.5%; that for `Cc1onc(-c2ccccc2Cl)c1C(=O)O/N=C(\N)c1ccccc1` was 98.1%; that for `COc1ccc2nc(N3C(=O)CNC3=S)sc2c1` was 49.4%.
On to `Oc1cc(NCc2ccc(F)cc2)cc2cccnc12`, for which the activity was 33.5%.
Same read-out and setting: the same measure for `COc1ccc(-c2cc3ccccc3c(=O)o2)cc1`: 56.6%.
Take `O=C(Nc1ccc(Cl)c(Cl)c1)Nc1ccccc1C(=O)O`: the activity stood at 42.5%.
As for `Cc1ccc2nc(NC(=O)c3ccccc3F)sc2c1`, the activity stood at 64%.
Consider `O=C(Nc1ccc(NC(=O)c2ccco2)nc1)c1ccco1`, for which the activity was determined as 61.5%.
As for `COc1cccc(N=c2oc3ccc(OC)cc3cc2-c2nc3ccccc3[nH]2)c1`, the activity turned out to be 18.1%.
Consider `CC(C)COCc1ccc(O)c2ncccc12`, for which the activity is 32.1%.
The same measure, in the same setting: the value for `CCn1c(=O)c([N+](=O)[O-])c(Cl)c2ccccc21` was 70.1%; that for `Cc1ccc(NC(=O)c2nc(S(=O)(=O)Cc3ccccc3)ncc2Cl)cc1` was 96.1%; that for `Cc1ccc(-c2cc(C(=O)N3CCCC3)no2)cc1` was 67%.
Consider `Nc1cnnc(N/N=C\c2ccccc2)c1Cl`, for which the activity is 19.8%.
On to `C#CCN(C[C@@H]1[C@@H](OC(=O)Nc2cccs2)[C@@H](OC(=O)Nc2cccs2)Cn2c(=O)ccc(=O)n21)S(=O)(=O)c1ccc(C)cc1`, for which the activity was 95.8%.
For `O=C(Nc1ccc2c(c1)OCCO2)C(=O)c1c[nH]c2ccccc12`, the activity was determined as 90.5%.
Same read-out and setting: the same measure for `C#CCSc1nnc(-c2sc(-c3ccccc3)nc2C)n1C`: 90%; for `COc1ccc(/C=C(\C#N)C(=O)OCC(=O)Nc2ccc(-c3nc4ccc(C)cc4s3)cc2)cc1`: 27.9%.
For the compound `Cc1ccc(CS(=O)(=O)c2ncc(Cl)c(C(=O)Nc3nnc(C(C)C)s3)n2)cc1`, the activity turned out to be 59.3%.
As for `CC(C)Oc1ccc(C(=O)NC2=NCCS2)cc1`, the activity worked out at 61.8%.
Turning to `Cc1nc(=S)c2c([nH]1)-c1ccccc1CC21CCCCC1`, the activity was found to be 76.4%.
Take `COC(=O)c1ccc(CCc2cc(O)c(Br)cc2O)cc1`: the activity is 19.7%.
Consider `CC(C)c1nnc(NC(=O)c2c(O)c3cccc4c3n(c2=O)CCC4)s1`, for which the activity is 36.5%.
As to `Cc1nnc(SCC(=O)Nc2ccc(-c3nc4ccccc4s3)cc2)s1`, the activity amounted to 33.7%.
Turning to `CN1CCN(c2ccc3sc(-n4ccc5ccccc54)nc3c2)CC1`, the activity turned out to be 64.5%.
As to `CCOc1cc(NC(=O)CCl)c(OCC)cc1NC(=O)CCl`, the activity was found to be 98.5%.
As to `CC[C@H]1CN2CCc3cc(OC)c(OC)cc3C2C[C@@H]1C[C@H]1NCCc2cc(OC)c(OC)cc21` (stereo not given in full), the activity came out at 83.4%.
Consider `Cc1ccc(C(=O)OCn2ncc(Cl)c(Cl)c2=O)cc1`, for which the activity worked out at 100%.
Take `N/C(Cc1ccc(Cl)c(Cl)c1)=N\OC(=O)c1cccs1`: the activity came to 39.5%.
